Test system: CIT
Details: concentration: 1 μM, replicates: in singlicate; n = 1
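Further: KINOMEscan kinase panel screen.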

| Compound | %Inh [%] |
| --- | --- |
| COc1ccc(Nc2nccc(NCCNC(=O)Nc3cc(C)ccc3C)n2)cc1 [GSK1379899] | 7 |
| Cc1ccc(NC(=O)Nc2ccccc2F)cc1-c1ccc(C(=O)Nc2ccncc2)cc1 [GSK1398477] | 89 |
| Cl.Cl.Cl.N#Cc1ccc(CCNc2nccc(-c3cccc(CN4CCNCC4)c3)n2)cc1 [GSK2137462] | 82 |
| O=C1NC(=O)C(c2ccc(Cl)cc2)=C1Nc1cccc(Cl)c1 [SB-317651] | 0 |
| Cc1ccccc1-c1cc(-c2c[nH]nc2-c2ccccn2)ccn1 [GW680061] | 24 |
| Fc1ccc(-c2nc3n(c2-c2ccncc2)CCS3)cc1 [GI98581] | 92.9 |
| CC(C)c1ccc(O)cc1Nc1ccnc2ccc(C(F)(F)F)cc12 [GW482059] | 25 |
| CC(=O)c1cccc(NC(=O)NC2CCN(c3ccnc(Nc4ccc(F)cc4)n3)C2)c1 (stereo not shown) [GSK1379710] | 29 |
| Cc1nccc(-c2c(-c3ccc(F)cc3)ncn2CCCN2CCOCC2)n1.Cl [SB-282975] | 21 |
| O=C(Nc1n[nH]c2nc(-c3ccco3)c(Br)cc12)C1CCN(Cc2ccccc2)C1.O=C(O)[C@H](O)[C@@H](O)C(=O)O (stereo not shown) [SB-742034] | 0 |
| O=c1cc(N2CCOCC2)nc2n(Cc3cccc(Cl)c3Cl)c3ccccc3n12 [GSK2299009] | 21 |
| Cn1cnc2c(N)ncnc21 [SKF-97623] | 1 |
| CNCc1ccc2nc(NC(=O)c3ccc(C(C)(C)C)cc3)cn2c1 | 0 |
| COc1ccc(CSc2nnc(-c3ccc4nccn4c3)o2)cc1C(F)(F)F | 14 |
| O=C(Nc1n[nH]c2nc(-c3cccs3)c(Br)cc12)C1CCCC1 [SB-743341] | 4 |
| Nc1nccc(-c2c(-c3ccc(F)cc3)ncn2C2CCN(Cc3ccccc3)CC2)n1 [SB-219980] | 97.6 |
| Cc1ccc(NC(=O)Nc2ccc(Cl)c(C(F)(F)F)c2)cc1-c1ccc(C(=O)Nc2ccncc2)cc1 [GSK1398470] | 90.6 |
| COc1ccc(CSc2nnc(-c3ccc4c(c3)CCO4)o2)cc1 | 0 |
| NS(=O)(=O)c1cccc(N/C=C2\C(=O)Nc3ccc(S(=O)(=O)Cc4c(Cl)cccc4Cl)cc32)c1 [GSK398099] | 22 |
| CNc1nc(-c2ccc3c(N)n[nH]c3c2)cc(N2C[C@@H](C(=O)NC3CCCCC3)OC[C@H]2C)n1 [GSK2375584] | 0 |
| CS(=O)(=O)Cc1ccc(Nc2nccc(-c3c(-c4cccc(NC(=O)C5CCCCC5)c4)nn4ncccc34)n2)cc1 [GSK350559] | 10 |
| COC(=O)c1cccc(NC(=O)NC2CCN(c3ccnc(Nc4ccc(OC)cc4)n3)C2)c1 (stereo not shown) [GSK1379746] | 0 |

Test system: CLK1
Details: concentration: 1 μM, replicates: in singlicate; n = 1

| Compound | %Inh [%] |
| --- | --- |
| COc1ccc(Nc2nccc(N3CCC(NC(=O)c4cc5ccccc5s4)C3)n2)cc1 (stereo not shown) [GSK1379738] | 24 |
| Cc1ccc(-c2nc(Nc3ccncc3)c3ccccc3n2)s1 [GSK189015] | 35 |
| Cn1cncc1C(=O)NC1CCN(c2ccnc(Nc3ccc(F)cc3)n2)C1 (stereo not shown) [GSK1379717] | 23 |
| COc1ccc(Nc2nccc(N3CCC(NC(=O)C(C)c4ccc(Cl)cc4)C3)n2)cc1 (stereo not shown) [GSK1379735] | 16 |
| COc1nccc(-c2c(-c3ccc(F)cc3)ncn2CCCN2CCOCC2)n1 [SB-282852] | 73 |
| Cc1ccccc1Cn1ccn2c(=O)cc(N3CCOCC3)nc12 [GSK2269905] | 48 |
| CS(=O)(=O)CCNCc1nc(-c2ccc3ncnc(Nc4ccc5c(cnn5Cc5ccccc5)c4)c3c2)cs1.Cl.Cl [GW569716] | 24 |
| O=C1NC(=O)C(c2ccc(Cl)cc2)=C1Nc1ccc(O)cc1 [SB-340867] | 51 |
| Cc1cccc2c(-c3ccncn3)c(-c3ccc(F)cc3)nn12 [GW515532] | 99.9 |
| Cn1cncc1-c1cc2c(Nc3ccc(OCc4ccccc4)cc3)ncnc2cn1 [GW281179] | 17 |
| CCn1c(-c2ccccc2)nc2cnccc21 [SB-733416] | 17 |
| Nc1ncnc2occ(-c3ccc4c(c3)CCN4C(=O)Cc3cc(F)ccc3F)c12 [GSK2645446] | 27 |
| c1ccc(-c2ccnc3[nH]ccc23)cc1 [SB-693578] | 12 |
| O=C(Nc1n[nH]c2cc(-c3ccsc3)ccc12)C1CC1 [SB-732932] | 2 |
| COc1ccc(Nc2nccc(NCCNC(=O)Nc3cc(C)ccc3C)n2)cc1 [GSK1379899] | 23 |
| Cc1ccc(NC(=O)Nc2ccccc2F)cc1-c1ccc(C(=O)Nc2ccncc2)cc1 [GSK1398477] | 16 |
| Cl.Cl.Cl.N#Cc1ccc(CCNc2nccc(-c3cccc(CN4CCNCC4)c3)n2)cc1 [GSK2137462] | 17 |
| O=C1NC(=O)C(c2ccc(Cl)cc2)=C1Nc1cccc(Cl)c1 [SB-317651] | 91.6 |

| Compound | %Inh [%] |
| --- | --- |
| Cc1ccccc1-c1cc(-c2c[nH]nc2-c2ccccn2)ccn1 [GW680061] | 15 |
| Fc1ccc(-c2nc3n(c2-c2ccncc2)CCS3)cc1 [GI98581] | 28 |
| CC(C)c1ccc(O)cc1Nc1ccnc2ccc(C(F)(F)F)cc12 [GW482059] | 14 |
| CC(=O)c1cccc(NC(=O)NC2CCN(c3ccnc(Nc4ccc(F)cc4)n3)C2)c1 (stereo not shown) [GSK1379710] | 24 |
| Cc1nccc(-c2c(-c3ccc(F)cc3)ncn2CCCN2CCOCC2)n1.Cl [SB-282975] | 21 |
| O=C(Nc1n[nH]c2nc(-c3ccco3)c(Br)cc12)C1CCN(Cc2ccccc2)C1.O=C(O)[C@H](O)[C@@H](O)C(=O)O (stereo not shown) [SB-742034] | 0 |
| O=c1cc(N2CCOCC2)nc2n(Cc3cccc(Cl)c3Cl)c3ccccc3n12 [GSK2299009] | 27 |
| Cn1cnc2c(N)ncnc21 [SKF-97623] | 6 |
| CNCc1ccc2nc(NC(=O)c3ccc(C(C)(C)C)cc3)cn2c1 | 87 |
| COc1ccc(CSc2nnc(-c3ccc4nccn4c3)o2)cc1C(F)(F)F | 97.1 |
| O=C(Nc1n[nH]c2nc(-c3cccs3)c(Br)cc12)C1CCCC1 [SB-743341] | 0 |
| Nc1nccc(-c2c(-c3ccc(F)cc3)ncn2C2CCN(Cc3ccccc3)CC2)n1 [SB-219980] | 0 |
| Cc1ccc(NC(=O)Nc2ccc(Cl)c(C(F)(F)F)c2)cc1-c1ccc(C(=O)Nc2ccncc2)cc1 [GSK1398470] | 14 |
| COc1ccc(CSc2nnc(-c3ccc4c(c3)CCO4)o2)cc1 | 64 |
| NS(=O)(=O)c1cccc(N/C=C2\C(=O)Nc3ccc(S(=O)(=O)Cc4c(Cl)cccc4Cl)cc32)c1 [GSK398099] | 43 |
| CNc1nc(-c2ccc3c(N)n[nH]c3c2)cc(N2C[C@@H](C(=O)NC3CCCCC3)OC[C@H]2C)n1 [GSK2375584] | 21 |
| CS(=O)(=O)Cc1ccc(Nc2nccc(-c3c(-c4cccc(NC(=O)C5CCCCC5)c4)nn4ncccc34)n2)cc1 [GSK350559] | 10 |
| COC(=O)c1cccc(NC(=O)NC2CCN(c3ccnc(Nc4ccc(OC)cc4)n3)C2)c1 (stereo not shown) [GSK1379746] | 21 |

— paper PMC5540273 (PLoS ONE, 2017)
